# uPA generation – cell surface uPA generation inhibition; cell surface uPA generation assay, qHTS; Potency, µM (titrated, usually from 38.3 µM), most hits filed as inhibitors; 330,000 compounds, 0.31% hits; active = well fitted inhibition curve with a large enough effect; inconclusive = small, poorly fitted or top-dose-only effect; inactive = no such curve, though single readings can be large or run the other way; tested in mouse RAW 264.7 cells; also: nearly all actives have a fitted effect of over 55% in size
# IL2 activator – activates IL-2 in a cell-based reporter assay | IL-2 activation reporter assay, cell-based qHTS; stimulated with anti-CD3/CD4/CD28 beads; in transgenic mouse T cells | activation, % (series mostly up to about 46 µM) | 360,000 compounds, 0.065% hits | AID 652025; in the data active = activation above about 50%; inconclusive = mostly about 30% to 49%
#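 Using fluorescent plate cytometry, EGFP and DsRed are detected in transgenic mouse T cells stimulated 18 h at 37 degrees C with antibody-coated beads after 60 min compound pretreatment.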
# 12-LOX inh – ALOX12 (human) lipoxygenase inhibition; P18054; purified 12hLO, xylenol orange hydroperoxide absorbance; Potency, µM (series often up to 108 µM), usual class: inhibitors; 580,000 compounds, 1.1% hits; AID 1671190
# Target sequence (P18054 whole entry, looked up): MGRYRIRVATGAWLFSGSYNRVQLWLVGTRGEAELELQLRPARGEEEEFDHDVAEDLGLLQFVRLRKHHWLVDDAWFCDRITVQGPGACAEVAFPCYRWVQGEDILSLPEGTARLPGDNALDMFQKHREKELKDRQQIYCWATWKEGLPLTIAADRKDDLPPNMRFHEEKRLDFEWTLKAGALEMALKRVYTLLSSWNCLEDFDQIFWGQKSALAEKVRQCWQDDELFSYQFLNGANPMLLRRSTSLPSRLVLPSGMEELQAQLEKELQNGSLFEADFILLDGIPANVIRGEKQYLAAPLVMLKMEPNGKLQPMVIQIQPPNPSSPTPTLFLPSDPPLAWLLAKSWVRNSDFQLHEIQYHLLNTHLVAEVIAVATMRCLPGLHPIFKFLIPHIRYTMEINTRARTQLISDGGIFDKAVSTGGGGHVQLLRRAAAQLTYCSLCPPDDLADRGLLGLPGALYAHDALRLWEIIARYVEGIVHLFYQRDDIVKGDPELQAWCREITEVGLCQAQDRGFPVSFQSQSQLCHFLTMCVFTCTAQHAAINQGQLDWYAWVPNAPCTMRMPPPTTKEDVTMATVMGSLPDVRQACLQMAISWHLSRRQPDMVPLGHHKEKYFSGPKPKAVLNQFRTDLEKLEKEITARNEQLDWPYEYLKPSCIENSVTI
#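 Hydroperoxide product was detected by ferrous iron/xylenol orange as the 573 to 405 nm absorbance ratio. Arachidonic acid at 40 uM (final) was turned over for 30 min at room temperature by 150 nM human 12hLO, pH 7.0 Hepes buffer, after 15 min compound preincubation.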
# Nrf2 activator – activators of Nrf2 (ARE) signaling | AREc32 ARE-luciferase reporter (MCF7-derived line), luminescence, 24 h | Potency, µM (doses to about 46.1 µM), most hits filed as activators | 410,000 compounds, 0.31% hits; also: nearly all actives have a fitted effect of over 65% in size
#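 Nrf2 activation is followed as ARE-luciferase induction in the AREc32 line after one day of compound treatment; luminescence is read with Steady-Glo.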
# a7 integrin act – activates integrin-mediated alleviation for muscular dystrophy. alpha7betagal myoblasts, beta-gal FDG fluorescence, 48 h. Potency, µM (top dose mostly 38.3 µM), actives largely listed as activators. 350,000 compounds, 0.064% hits. AID 624291; also: nearly all actives have a fitted effect of over 60% in size
#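 Alpha7betagal+/- myoblasts (passage 13) were plated 16-24 hr, then exposed to compounds (1:260 dilution of DMSO stock) for 48 hours at 37C. After MPER lysis, β-galactosidase reporter activity was read as FDG fluorescence (ex 480/em 540) after 30 minutes.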
# A number is an active result; n = inactive; u = inconclusive; x = not tested or not shown; ! = not active in a repeat; [ ] = remark or other dose. Hits are enriched below; roughly 1.5% of the tested compounds scored in any of these assays. Unless noted, calls follow the shape of the dose curve; as a rule, active = well fitted curve in the direction sought with a large enough effect; inconclusive = small, poorly fitted or top-dose-only effect, or another doubt; inactive = no such curve, though single readings can be large; an effect the other way counts as inactive or inconclusive.
SMILES,uPA generation,IL2 activator,12-LOX inh,Nrf2 activator,a7 integrin act
Cc1ccc(C(C)NC(=O)c2cccs2)cc1 (configuration not stated),n,n,10µM,n,n
S=c1[nH]nc(COc2ccc3ccccc3c2)o1,n,n,40µM,n,n
COc1cccc(N/C=C/C(=O)c2ccc(C)cc2)c1,8.91µM,n,n,n,n
CC(=O)n1cc(N(C(=O)CCl)c2ccc([N+](=O)[O-])cc2)c2ccccc21,n,n,u,n,n
CCC(Sc1nncn1C)C(=O)Nc1nnc(-c2ccccc2Cl)s1 (configuration not stated),n,n,n,n,n
O=C(NC(=S)NNC(=O)c1ccccc1[N+](=O)[O-])c1ccc(Br)cc1,n,n,3.5µM,n,n
c1ccn2cc(-c3ccc4c(c3)OCCO4)nc2c1,3.2µM,n,n,n,n
CC(C)N(C)Cc1nnnn1CC(=O)NCc1nc(-c2ccccc2)cs1,x,x,n,x,x
O=[N+]([O-])c1ccc2cn(-c3ccccc3)nc2c1,n,n,n,u,n
O=C(/C=C/Nc1ccccc1)c1ccccc1,n,n,n,10µM,n
CC(C)CN1C(=O)/C(=C/c2ccco2)NC1=S,n,n,28.2µM,u,n
N/C(=N/OC(=O)c1ccccc1Cl)c1nonc1N,n,n,n,13µM,n
C[S+](=O)([O-])N1CC2(CCN(Cc3ccccn3)CC2)Cc2ccccc21,x,x,n[6.33 µM],x,x
Cc1nn(-c2cccc(C(F)(F)F)c2)c(=O)c2ccccc12,n,n,u,3.55µM,n
CN(C)Cc1c(O)ccc2c3c(c(=O)oc12)CCCCC3,n,n,n,n,n
O=C(NC(=S)Nc1cccc(S(=O)(=O)NC2=NCCC2)c1)c1cc(-c2ccco2)nc2ccccc12,n,n,n,n,n
COc1cc2c(cc1NC(=O)c1ccccc1F)CCCC2,n,n,n,3.16µM,n
Oc1[nH]c2ccccc2c1N=Nc1ccc(F)cc1,n,191,n,n,n
Cc1ccc(C)c(-c2cc(C(=O)O)c3cc(C)ccc3n2)c1,x,x,n,x,x
CCCCCCCCCCCCCCCC[N+](C)(C)Cc1ccc(F)cc1,n,n,45µM,n,n
CNC(=O)NC(=O)CN(C)Cc1cccc(Cl)c1Cl,x,x,n,x,x
COc1ccccc1C(=O)COC(=O)c1ccccc1O,n,n,n,u,n
CCCCCCC(=O)O,n,n,n,n,n
COc1ccc(-c2nc3ccc(C)cn3c2NCc2ccccc2)cc1SC1CCCCC1,3.2µM,n,x,n,n
CCCCCNc1ncnc2c1CN(c1ccccc1F)C(=O)CN2C,x,x,n,x,x
SMILES,uPA generation,IL2 activator,12-LOX inh,Nrf2 activator,a7 integrin act
COc1ccccc1NC(=O)CC(C)S(=O)(=O)c1ccc2c(c1)CCN2C(=O)C1CC1 (configuration not stated),x,x,n,x,x
O=C(O)c1ccccc1NS(=O)(=O)c1ccc(NNC(=S)Nc2ccc(OC(F)F)cc2)c([N+](=O)[O-])c1,n,n,3.5µM,n,n
CC(=O)/C=C\c1ccccc1OC(=O)c1cc2ccccc2oc1=O,u,n,n,n,n
COc1ccc(S(=O)(=O)/N=C2/NC(=O)/C(=C\c3cc(OC)c(OC)cc3[N+](=O)[O-])S2)cc1,n,n,u,n,n
CSc1ccc(-c2ccccc2C=O)cc1,x,x,n[12.5 µM],x,x
CN(Cc1c(O)ccc2c1oc(=O)c1ccccc12)C1CCCCC1,x,n,0.89µM,n,n
O=C(c1cc(-c2ccccc2)n[nH]1)N1CCC(N2CC3CC(C2)[C@H]2CCCC(=O)N2C3)CC1 (some centres not stated),x,x,n,x,x
Cc1ccc(-c2cc(C(=O)O)c3cc(Br)ccc3n2)o1,n,n,15.8µM,n,n
c1cc2c(cc1OC1CNC1)OCO2,x,x,n[12.5 µM],x,x
NC(=O)NC(=O)COC(=O)c1cccc(Br)c1,x,x,n,x,x
COCC(=O)NC[C@@H]1C=C(C)[C@H](CC(=O)N2CCN(c3ccccn3)CC2)C[C@H]1C(C)C,x,x,n,x,x
CC(OC(=O)c1cc(C2CC2)nn1-c1ccccc1)C(=O)Nc1ccccc1 (configuration not stated),x,x,n,x,x
CC1=NN(c2ccc([N+](=O)[O-])cc2)C(=O)C1[N+](=O)[O-] (configuration not stated),x,x,n,x,x
